A selection: hits, their analogues and other compounds. The true share with any hit is near 4.6%.
USP7 inh: human USP7 deubiquitinase inhibition; Q93009; purified USP7, Ub-rhodamine cleavage fluorescence; inhibition, % at 20 µM; 47,000 compounds, 0.3% hits; AID 1645854
Target sequence (Q93009 whole entry, looked up): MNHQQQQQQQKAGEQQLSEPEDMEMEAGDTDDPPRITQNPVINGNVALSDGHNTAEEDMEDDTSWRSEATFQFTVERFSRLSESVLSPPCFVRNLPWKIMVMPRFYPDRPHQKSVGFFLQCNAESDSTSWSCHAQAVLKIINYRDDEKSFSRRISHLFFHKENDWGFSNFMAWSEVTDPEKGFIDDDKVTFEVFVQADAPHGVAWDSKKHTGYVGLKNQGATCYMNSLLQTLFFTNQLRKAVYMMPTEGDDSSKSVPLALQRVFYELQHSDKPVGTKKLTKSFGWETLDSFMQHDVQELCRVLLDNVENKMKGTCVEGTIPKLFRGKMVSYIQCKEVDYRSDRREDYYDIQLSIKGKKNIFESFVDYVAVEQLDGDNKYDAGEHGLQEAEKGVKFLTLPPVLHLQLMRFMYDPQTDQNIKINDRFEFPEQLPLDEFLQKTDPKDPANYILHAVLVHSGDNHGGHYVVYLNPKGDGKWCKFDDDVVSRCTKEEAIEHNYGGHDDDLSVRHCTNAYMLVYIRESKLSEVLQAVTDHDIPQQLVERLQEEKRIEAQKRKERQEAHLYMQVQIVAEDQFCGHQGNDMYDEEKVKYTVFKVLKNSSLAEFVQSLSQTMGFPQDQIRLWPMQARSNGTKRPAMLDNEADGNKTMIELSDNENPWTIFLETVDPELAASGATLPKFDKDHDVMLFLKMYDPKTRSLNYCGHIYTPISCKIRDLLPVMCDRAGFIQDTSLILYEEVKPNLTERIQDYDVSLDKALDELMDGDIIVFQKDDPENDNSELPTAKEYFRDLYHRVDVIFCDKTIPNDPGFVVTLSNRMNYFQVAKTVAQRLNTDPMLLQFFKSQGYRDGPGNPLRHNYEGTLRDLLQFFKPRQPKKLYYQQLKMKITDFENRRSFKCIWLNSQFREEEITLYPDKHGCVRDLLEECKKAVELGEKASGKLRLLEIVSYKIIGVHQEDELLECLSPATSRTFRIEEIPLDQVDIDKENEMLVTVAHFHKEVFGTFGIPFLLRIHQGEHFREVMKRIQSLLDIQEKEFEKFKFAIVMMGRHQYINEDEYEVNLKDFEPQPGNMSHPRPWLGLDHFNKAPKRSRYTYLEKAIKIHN
USP8 inh: human USP8 deubiquitinase inhibition; P40818; purified USP8, Ub-rhodamine cleavage fluorescence, 30 min; inhibition, % at 20 µM; 47,000 compounds, 4.2% hits
UCHL1 block: blocks human UCHL1 ubiquitin-rhodamine cleavage | P09936 | purified UCHL1, Ub-rhodamine cleavage fluorescence | inhibition, % at 20 µM | 47,000 compounds, 0.2% hits
USP10 block: inhibitors of human USP10 deubiquitinase | Q14694 | 47,000 compounds, 1.1% hits | inhibition, % at 20 µM | purified USP10, Ub-rhodamine fluorescence, 60 min
* hit, by the source's call; · = no result given. No stated cut-off is given here; in the data, active means inhibition above about 30%; inactive means the rest.

SMILES	USP7 inh	USP8 inh	UCHL1 block	USP10 block
Cc1ccc(C(=O)Nc2ccc3c(c2)C(=O)N(C)c2ccccc2O3)cc1C	7.0	19.6	7.6	5.7
Cc1cc(C)cc(N(CCC(=O)Nc2ccccc2)S(=O)(=O)c2ccc3ccccc3c2)c1	14.2	22.8	8.7	9.6
O=C(Nc1c(C(=O)Nc2ccc3c(c2)OCO3)oc2ccccc12)c1cc2ccccc2o1	9.9	78.8*	5.5	5.6
COc1ccc(/C=C/c2nc(-c3ccc4oc(C)nc4c3)no2)cc1	7.3	31.0*	0.0	-2.5
COc1ccc(CC(=O)Nc2ccccc2C(=O)Nc2ccc(OC)cc2)cc1	0.3	1.5	1.7	-3.2
Cc1ccccc1NC(=O)Cn1c(=O)c2c(ncn2C2CCCC2)n(Cc2ccccc2)c1=O	-39.4	38.7*	1.2	7.4
Oc1ccc2ccccc2c1CN1CCCC1	2.8	37.5*	1.6	0.5
COc1ccc(NC(=O)C2CC(=O)Nc3nc(SCc4ccccc4)nn32)cc1 (configuration not stated)	3.4	4.4	-0.7	15.0
CCOc1ccc(NC(=O)CSCc2nc(-c3ccc(OC)c(OC)c3)no2)cc1	3.8	34.3*	2.8	-0.6
Cc1cccc(CCN2C(=O)CCc3c(C)nc(C4CCCNC4)nc32)c1 (configuration not stated)	32.9*	-2.1	4.4	0.2
COc1cccc(CNC(=O)c2cnn3c4c(cnc23)CCCCC4)c1	3.6	-15.8	-1.1	4.6
O=C(NCc1ccc(F)cc1F)c1c(O)c2cnn(-c3ccc(F)cc3)c2[nH]c1=O	-78.3	-192.0	-4.7	-2.1
COc1ccccc1NC(=O)NC1(c2noc(C)n2)CCCC1	-0.9	-10.2	-1.0	0.0
CC(=O)c1ccc(S(=O)(=O)N2CCC3(CC2)NC(=O)c2ccccc2N3)cc1	8.4	32.5*	0.0	21.4
Nc1nc(-c2ccc3c(c2)NC(=O)CO3)cs1	1.0	-39.8	-2.7	5.0
O=C(/C=C/c1ccc(Br)cc1)Nc1cnc2ccccc2c1	9.8	49.5*	2.7	15.4
O=C(CN1CCc2[nH]c3c(F)c(Cl)ccc3c(=O)c2C1)NCc1ccc2c(c1)OCO2	-7.5	0.3	-9.8	-3.3
COc1cc2c(c(OC)c1OC)-c1ccc(N3CCN(Cc4ccc5c(c4)OCO5)CC3)c(=O)cc1[C@@H](NC(C)=O)CC2	1.7	45.1*	2.4	-9.1
Cc1ccccc1NC(=O)CSc1nccn(-c2ccc(F)c(F)c2)c1=O	-0.3	-217.5	-4.6	-7.2
Cc1ccc(C2C3=C(NCCN=C3c3ccccc3)C(=O)N2c2ccccc2)cc1 (configuration not stated)	-14.4	6.7	0.1	-4.8
COc1ccc(NC(=O)Cn2c(=O)n(CCC(=O)NC3CCCC3)c(=O)c3ccccc32)cc1Cl	-1.7	-5.5	0.8	0.2
O=C1NCCCC12CCN(Cc1ccccc1OCc1cccc(F)c1)CC2	-54.5	0.3	-0.4	-2.2
COc1ccccc1CNC(=O)CCCCn1c(=O)c2ccccc2n(Cc2cc(=O)n3c(C)cccc3n2)c1=O	-3.3	44.9*	7.2	-0.1
COc1cc(OC)c(NC(=O)Cn2c(=O)n(Cc3ccccc3Cl)c(=O)c3cc(OC)c(OC)cc32)cc1Cl	2.7	26.5	-0.4	35.5*
O=C1CC(C(=O)Nc2ccc3c(c2)OCO3)n2nc(SCc3ccccc3)nc2N1 (configuration not stated)	12.3	15.1	5.1	33.1*
SMILES	USP7 inh	USP8 inh	UCHL1 block	USP10 block
NC(c1c(O)ccc2ccccc12)P(=O)(O)O (configuration not stated)	4.7	37.5*	-1.0	-1.0
O=c1ccc(-c2noc(-c3ccc4cc[nH]c4c3)n2)c[nH]1	-19.3	51.0*	-16.3	-3.1
COc1cc2c(cc1OC)C(COc1ccccc1OC)N(C(=O)c1ccc3ccccc3c1)CC2 (configuration not stated)	2.4	87.7*	8.1	-3.0
COc1ccc(OC)c(C(=O)CSc2nc3nc(C)c(Br)cc3[nH]2)c1	2.1	-9.0	1.7	-3.3
Cc1nc(=O)c2cc(Cl)ccc2n1C1=CCN(Cc2ccnc(N3CCCC3)n2)CC1	0.0	23.9	1.9	-4.6
CCOc1ccccc1NC1c2ccccc2C(=O)N1c1cccnc1 (configuration not stated)	1.0	71.0*	3.7	-1.5
c1coc(CNc2nnc(-c3nnc(C4CC4)o3)c3ccccc23)c1	-5.6	14.1	1.9	-2.5
O=C(CNc1ccc(F)c(Cl)c1)Nc1ccc2c(c1)OCCO2	-11.6	27.9	4.5	8.8
Cc1cc(C)c2c(n1)sc1c(=O)n(CCC(C)C)cnc12	-15.5	6.3	3.6	4.2
CC1CCCN(CCCNC(=O)c2ccc3c(c2)NC(=O)C2CCCN32)C1 (configuration not stated)	-64.5	29.6	-53.6	-5.3
O=S(=O)(c1cc(-c2nnc(C3CCC3)o2)co1)N1CCCCC1	1.1	-2.8	-0.9	-1.5
CSCC[C@H](NC(=O)OC(C)(C)C)C(=O)N1CCC(C(=O)N[C@H](C(=O)Nc2ccc(F)cc2F)C(C)C)CC1	-26.9	-25.3	-20.2	-3.7
O=C(Nc1ccc2c(c1)OCO2)c1cc(CN2CCCC2)on1	-7.1	53.0*	5.1	5.3
COc1ccc(-c2nonc2NC(=O)Cc2ccccc2)cc1	-4.7	8.9	1.8	1.8
O=[N+]([O-])c1cccc(-c2csc(-c3ccc4c(c3)OCO4)n2)c1	4.5	31.4*	3.1	-1.0
O=C(Nc1cccc(-c2noc(C3CC3)n2)c1)C1CC(=O)N(c2ccccc2)C1 (configuration not stated)	-4.4	35.7*	-0.5	4.6
O=C(CCc1nc2sc3c(c2c(=O)[nH]1)CCCCC3)Nc1ccccc1	-1.0	3.8	-0.8	-6.0
O=c1c2cnc(N3CCN(c4ccccc4)CC3)nc2ccn1Cc1ccc2c(c1)OCO2	0.8	-0.3	0.0	-0.3
O=C(Cn1cc(C(=O)c2ccc(F)cc2)c(=O)c2ccccc21)Nc1ccc2c(c1)OCO2	18.5	70.6*	3.9	46.6*
COc1ccc(S(=O)(=O)N2CCC3(CC2)OC(=O)Nc2ccccc23)cc1	8.1	38.6*	2.6	5.0
CCOC(=O)c1cnc(Nc2ccccc2OC)c2ccccc12	-5.9	-11.5	-4.1	-2.5
FC(F)(F)c1ccc(Nc2nnnc3ccccc23)cc1	59.9*	63.8*	28.8	46.6*
CSc1cccc(NC(=O)C2C3C=CC4(O3)C2C(=O)N(CCc2ccccc2)C4C(=O)NC2CCCCC2)c1 (configuration not stated)	-6.2	56.8*	-1.5	39.4*
O=C1CC(c2ccco2)Cc2nc(N3CCc4ccccc4C3)ncc21 (configuration not stated)	0.5	3.2	5.1	5.8
CSc1ccccc1NC(=O)CCCn1nc([N+](=O)[O-])cc1C	-2.8	2.4	0.7	2.5
CCN(CC)S(=O)(=O)c1ccc2oc(N3CCOCC3)nc2c1	0.1	68.0*	-2.0	1.1
